{"source": "ChEMBL document CHEMBL4513216", "about": "“Probing the Open Global Health Chemical Diversity Library for Multistage-Active Starting Points for Next-Generation Antimalarials” (ACS Infect Dis, 2020)", "note": "The campaign covered roughly 69,000 compounds. About 8,600 (12%) showed an effect of 50% or more. The list comes from a sample in which strong results are over-represented; it also holds similar structures and randomly drawn compounds.", "data": [{"system": "Plasmodium berghei", "assay": "Screen against P. berghei liver stage (PbLuc), transformed with Luciferase, at 10uM", "format": "functional, HepG2", "conditions": "tested at 10 uM", "units": {"INHIBITION": "%"}, "values": [{"smiles": "Cc1ccc(-c2c[nH]c([C@@H]3COCCN3Cc3ncc[nH]3)n2)cc1", "INHIBITION": 46.6}, {"smiles": "COCc1ncc(CN2C[C@@H](C(=O)O)[C@H](C(C)C)C2)cn1", "INHIBITION": 24.2}, {"smiles": "CC(C)(C)n1ncc2c1CCCC2NCc1ccc2ncccc2c1", "note": "(stereo not given)", "INHIBITION": 72.8}, {"smiles": "CCCN(C)CC1CCN(c2ccc(Br)c(C)n2)C1", "note": "(stereo not given)", "INHIBITION": 74.8}, {"smiles": "CC(NC(=O)NCCc1nc(C(F)(F)F)cs1)C(=O)N(C)C", "note": "(stereo not given)", "INHIBITION": -15.5}, {"smiles": "CCn1nnc2c1CCN(S(C)(=O)=O)C2COCc1ccccc1", "note": "(stereo not given)", "INHIBITION": -3.51}, {"smiles": "CCc1cnc(CCNC(C)CC(=O)Nc2cccc(C)c2C)s1", "note": "(stereo not given)", "INHIBITION": 15.6}, {"smiles": "CCc1nnc2n1CCN(C(=O)c1ccc(-c3ccco3)nc1C)C2", "INHIBITION": 61.3}, {"smiles": "CC(C)CN(C)Cc1c[nH]nc1-c1ccc(F)cc1F", "INHIBITION": 11.9}, {"smiles": "Cn1ccnc1SCCNc1cc(N2CCOCC2)ncn1", "INHIBITION": -7.85}, {"smiles": "CCc1ccc(O)c(C(=O)N2CCN(CC(=O)N(C)C)CC2)c1", "INHIBITION": 47.7}, {"smiles": "COCCN1CC[C@]2(CN(C(=O)c3cccs3)C[C@H]2C)C1=O", "INHIBITION": 22.4}, {"smiles": "CCN(CC1CCOC1)C(=O)c1cc(Cl)c2c(c1)OCO2", "note": "(stereo not given)", "INHIBITION": 56.6}, {"smiles": "Cc1noc(CCCNC(=O)N2CCc3ccccc3C2CO)n1", "note": "(stereo not given)", "INHIBITION": 14.4}, {"smiles": "c1cnn(Cc2cn3c(n2)CN(Cc2nccs2)CC3)c1", "INHIBITION": 16.6}, {"smiles": "O=C1CN(C(=O)CN(CC2CCC2)CC(F)(F)F)CCN1", "INHIBITION": 31}, {"smiles": "CCCn1[nH]c(CNc2cccc(Cl)c2)nc1=O", "INHIBITION": 46.4}, {"smiles": "Cc1nccn1CCN(C)C(=O)C1CCN(C(=O)C2CCCC2)CC1", "INHIBITION": 48.9}, {"smiles": "CC(C)=CCN1C(=O)[C@@H]2CC[C@H]1CN(c1ncccc1C(N)=O)C2", "INHIBITION": 49.7}, {"smiles": "CCN(CC)Cc1ccc(C(=O)N2CCCC2c2cnn(C)c2)o1", "note": "(stereo not given)", "INHIBITION": 57}, {"smiles": "COCC(=O)N1CC[C@H]2N(C)CC[C@@]2(C(=O)Nc2ccccc2)CC1", "INHIBITION": 3.25}, {"smiles": "CN1CCCC(CCCc2cccnc2)(C(N)=O)C1", "note": "(stereo not given)", "INHIBITION": 50.1}, {"smiles": "Cc1n[nH]c(-c2ccc(NC(=O)C(C)N3CCN(C)CC3)cc2)n1", "note": "(stereo not given)", "INHIBITION": -27.4}, {"smiles": "CN(C)C(=O)c1nc(-c2ccc(S(C)(=O)=O)cc2)c2cnccn12", "INHIBITION": 16.8}, {"smiles": "c1ccc(C(CC2CN(Cc3ncc[nH]3)CCO2)c2ccccc2)cc1", "note": "(stereo not given)", "INHIBITION": 43.9}, {"smiles": "c1cc(CNCC2Cn3nncc3CO2)ccn1", "note": "(stereo not given)", "INHIBITION": 29.8}, {"smiles": "CC(=O)N1CCCN(C(=O)NC(C)Cn2ccnc2)CC1", "note": "(stereo not given)", "INHIBITION": 24.2}, {"smiles": "Cc1cc(-c2ccccc2C(=O)O)nc(C2CCCN2S(C)(=O)=O)n1", "note": "(stereo not given)", "INHIBITION": 12.8}, {"smiles": "Cc1nnc(N2CCOC(C)(C(=O)NC3CCCC3)C2)c2ccccc12", "note": "(stereo not given)", "INHIBITION": 4.41}, {"smiles": "COCCNC(=O)[C@@H]1CC[C@@H]2[C@@H](CCN2Cc2cnn(C)c2)O1", "INHIBITION": 7.11}, {"smiles": "c1ccc(CO[C@@H]2CO[C@@]3(CCN(Cc4ccccn4)C3)C2)nc1", "INHIBITION": 1.58}, {"smiles": "Cc1cnc(C(=O)NC(COCC(C)C)c2ccco2)cn1", "note": "(stereo not given)", "INHIBITION": 36.1}, {"smiles": "c1ccc(Oc2nccc3occc23)c(CN2CCCCC2)c1", "INHIBITION": 48.8}, {"smiles": "CCn1cc(Cl)c(C(=O)NCc2cnn(C)c2)n1", "INHIBITION": 3.46}, {"smiles": "Cc1ccc(OCc2nc(CNCC3CN(C)CCO3)cs2)cc1", "note": "(stereo not given)", "INHIBITION": -45.6}, {"smiles": "CCn1c(CC2CCN(C(=O)C3CCOC3)CC2)nn(C)c1=O", "note": "(stereo not given)", "INHIBITION": 56.1}, {"smiles": "CCCn1nc2c(cc1=O)CN(CCCS(N)(=O)=O)CC2", "INHIBITION": 47.6}, {"smiles": "C[C@@H]1CN(C(=O)CCN2CCOCC2)CC[C@]1(C)O", "INHIBITION": 55}, {"smiles": "CNS(=O)(=O)c1ccc(C(=O)N2CCCC2c2ccncc2)o1", "note": "(stereo not given)", "INHIBITION": 36.1}, {"smiles": "Cc1c(NC(=O)c2ncn[nH]2)cccc1C(=O)NC(C)(C)C", "INHIBITION": 59.5}, {"smiles": "Cc1cc2ccccc2n1CCC(=O)N1CCCC2(CC1)CNC(=O)O2", "note": "(stereo not given)", "INHIBITION": 65.7}, {"smiles": "CC(=O)NCCNC(=O)c1cc(COc2ccccc2)[nH]n1", "INHIBITION": -3.83}, {"smiles": "Cc1noc(-c2ccc(N(C)Cc3ccncn3)nc2)n1", "INHIBITION": 26.4}, {"smiles": "CC(C)(C)c1noc(CCC(=O)NCC2CCS(=O)(=O)C2)n1", "note": "(stereo not given)", "INHIBITION": 26.4}, {"smiles": "CCOCC1CN(C(=O)Cc2ccccn2)Cc2c1cnn2CC", "note": "(stereo not given)", "INHIBITION": 42.7}, {"smiles": "CCCOCCCNc1nccc(-c2cn(C)nc2C)n1", "INHIBITION": -49.8}, {"smiles": "O=C(Nc1cnccn1)[C@H]1C[C@H]2OCC[C@H]2N(c2ncc(F)cn2)C1", "INHIBITION": 60}, {"smiles": "CCN(CCn1c(=O)oc2ccccc21)CC1CCOCC1", "INHIBITION": 64.9}, {"smiles": "O=C(NCC1CC1)[C@H]1C[C@H]2OCC[C@H]2N(Cc2ccoc2)C1", "INHIBITION": 35.3}, {"smiles": "NC(=O)CNC(=O)c1ccc(CNCc2ccc(F)cc2F)cc1", "INHIBITION": 54.5}, {"smiles": "CC(=O)c1cccc(NC(=O)Cn2cc(I)cn2)c1", "INHIBITION": -1.58}, {"smiles": "CC(C)(O)CN1CCN(C(=O)c2cccn2Cc2ccncc2)CC1", "INHIBITION": 19.2}, {"smiles": "CC(NC(=O)CSCC(N)=O)c1ccc(Oc2ccccc2)cc1", "note": "(stereo not given)", "INHIBITION": 1.86}, {"smiles": "CCn1ccnc1CN1CCN(C(C)C(=O)N2CCCCCC2)CC1", "note": "(stereo not given)", "INHIBITION": 30.6}, {"smiles": "O=C(c1cc(-n2cccn2)ccc1Cl)N1CCCC(N2CCCC2)C1", "note": "(stereo not given)", "INHIBITION": 14.6}]}]}
